Measured values from PubChem BioAssay (NCATS).

Test: qHTS profiling of the MIPE4 collection as inhibitors of Plasmodium falciparum (3D7) proliferation (AID 743344);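 further: scaled between DMSO vehicle wells and 0.29 µM artemisinin as full inhibition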
Details: P. falciparum 3D7 in erythrocytes, SYBR Green DNA fluorescence, 72 h; at 28.5 µM unless noted
Text: Plasmodium falciparum is a virulent malarial parasite that kills 1-2 million people worldwide each year. Transmitted by mosquitoes, the sporozoite form of the parasite enters the blood stream to infect hepatocytes, where they become merozoites that infect red blood cells (erythrocytes). Within erythrocytes, merozoites begin a […] cycle of growth and division, after which the parasite is released to infect new red blood cells. Gametocytes, which form within erythrocytes as well, circulate in the bloodstream and are ingested by the mosquito, thereby completing the life cycle. To profile malarial isolates for differential chemical responses and to identify inhibitors of malarial growth, an assay that measures P. falciparum growth and replication within erythrocytes was employed. This assay uses a DNA binding fluorescent dye (SYBR Green) to detect parasite DNA following cell lysis. Because mature erythrocytes lack DNA, only Plasmodium-derived DNA is detected.
The SYBR Green viability assay was adapted from a method described previously (Plouffe et al., 2008). For screening 3 ul culture medium was dispensed into 1536 well black clear bottom plates (Aurora Biotechnologies) using a Multidrop Combi (Thermo Fisher Scientific Inc.), 23 nL compounds in DMSO were added by a pin tool (Kalypsys), and 5 ul of erythrocytes infected with P. falciparum (0.3% parasitemia, 2.5% hematocrit final concentration) were added. The plates were incubated at 37 C in a humidified incubator in 5% CO2 for 72 h, and 2 ul lysis buffer (20 mM Tris HCl, 10 mM EDTA, 0.16% saponin, 1.6% triton X, 10X SYBR Green I supplied as 10,000X […] by Invitrogen) was added to each well. The plates were mixed for 25 sec with gentle shaking and incubated overnight at room temperature in the dark. The following morning, fluorescence intensity at 485(14) nm excitation and 535(25) nm emission wavelengths was measured on an EnVision (Perkin Elmer) plate reader. Plate reads were normalized relative to the control inhibitor (0.29 uM artemisinin) and vehicle (DMSO) wells present on each plate and then corrected by an algorithm using vehicle-only control plates at the beginning and end of the compound plate stack.
CC1(C)O[C@H]2C[C@@H]3[C@H]4CCC5=CC(=O)C=C[C@]5(C)[C@@]4(F)[C@@H](O)C[C@]3(C)[C@]2(C(=O)CO)O1 gave a parasite growth, % of DMSO control of 38.4%. Nc1ncnc2c1ncn2[C@@H]1O[C@H](CO)C[C@@H]1O showed a parasite growth, % of DMSO control of 43.4%. Work on CC(C)n1nc(-c2ccc3oc(N)nc3c2)c2c(N)ncnc21 yielded a parasite growth, % of DMSO control of 5.01%. Compound COCCOc1nc(-c2ccc(Cl)c(Cl)c2)n(-c2ccc(NC(=O)CCl)cc2)n1 has a parasite growth, % of DMSO control of 20.8%. With O=c1cc(-c2ccccc2)oc2cc(O)c(O)c(O)c12 the parasite growth, % of DMSO control was 7.41%. Cc1c(NC(=O)c2ccc(C(C)(C)C)cc2)cccc1-c1cn(C)c(=O)c(Nc2ccc(C(=O)N3CCOCC3)cc2)n1 showed a parasite growth, % of DMSO control of 5.68%. With O=C(O)c1cc(O)c2c(c1)C(=O)c1cccc(O)c1C2=O the parasite growth, % of DMSO control was 62.1% [at 57.5 µM]. Work on O=C1C(Cl)=C(NCCN2CCOCC2)C(=O)c2ncccc21 yielded a parasite growth, % of DMSO control of 15.2%. Work on CN(C)Cc1ccc(-c2nc3cccc4c3n2CCNC4=O)cc1 yielded a parasite growth, % of DMSO control of 64%. For O=c1ccn([C@@H]2O[C@H](CO)[C@H](O)[C@H]2O)c(=O)[nH]1, the parasite growth, % of DMSO control was 92.2%. In the case of C[C@@H](O)[C@H]1C(=O)N2C(C(=O)O)=C(S[C@@H]3CN[C@H](C(=O)N(C)C)C3)[C@H](C)[C@H]12, the parasite growth, % of DMSO control is reported as 109% [at 9.64 µM]. Compound Cn1c(N2CCCCS2(=O)=O)nc(C(=O)NCc2ccc(F)cc2)c(O)c1=O has a parasite growth, % of DMSO control of 101%. COc1ccc(-c2oc3c(CC=C(C)C)c(OC4O[C@H](CO)[C@@H](O)[C@H](O)[C@@H]4O)cc(O)c3c(=O)c2OC2O[C@@H](C)[C@H](O)[C@@H](O)[C@@H]2O)cc1 (stereo not given in full) gave a parasite growth, % of DMSO control of 8.49%. Work on NC(=O)c1cnc(-c2ccc(C3(N)CCC3)cc2)c(-c2ccccc2)c1 yielded a parasite growth, % of DMSO control of 55.3%. Compound CCNc1cc(NC2CCC(O)CC2)nc(Nc2ccc3c(ccn3Cc3ccccc3)c2)n1 (stereo not given) has a parasite growth, % of DMSO control of 4.9%. CC(=O)O[C@]1(C(C)=O)CC[C@@H]2[C@@H]3C[C@H](C)C4=CC(=O)CC[C@]4(C)[C@H]3CC[C@@]21C showed a parasite growth, % of DMSO control of 24.9%. With Cc1ccc(C(=O)Nc2cccc(C(F)(F)F)c2)cc1Nc1nc(-c2cccnc2)nc2c1cnn2C the parasite growth, % of DMSO control was 7.71%. O=C(NC1CCOCC1)c1ccc(-c2cc(-c3cn[nH]c3-c3ccccn3)ccn2)cc1 showed a parasite growth, % of DMSO control of 17.3%. COCCOC(=O)C1=C(C)NC2=C(C(=O)CC(c3ccccc3OC)C2)C1c1cccc(O)c1 (stereo not given) showed a parasite growth, % of DMSO control of 11.6%. COc1ncc(-c2ccc3nccc(-c4ccnnc4)c3c2)cc1NS(=O)(=O)c1ccc(F)cc1F showed a parasite growth, % of DMSO control of 4.65%. Compound NC(=O)c1ccc2nc(-c3ccc(Oc4ccc(Cl)cc4)cc3)[nH]c2c1 has a parasite growth, % of DMSO control of 48.1%. Work on O=C(Nc1ccccc1-c1cn2c(CN3CCNCC3)csc2n1)c1cnc2ccccc2n1 yielded a parasite growth, % of DMSO control of 5.22%. Compound O=C(O)[C@H]1O[C@H](Oc2cc3oc(-c4ccccc4)cc(=O)c3c(O)c2O)[C@H](O)[C@@H](O)[C@H]1O has a parasite growth, % of DMSO control of 69.9%. With CC(=NNC(=S)N1CCC1)c1ccccn1 the parasite growth, % of DMSO control was 5.99%. Compound C=C1C(=O)OC2C=C(C)CCC=C(C)CCC12 (stereo not given) has a parasite growth, % of DMSO control of 238%. In the case of COc1ccc2c(Oc3ccc(NC(=O)c4c(C)n(CC(C)(C)O)n(-c5ccccc5)c4=O)cc3F)ccnc2c1, the parasite growth, % of DMSO control is reported as 18.3%. Compound COc1ccc2cc(-c3nc(-c4ccc(S(C)=O)cc4)[nH]c3-c3ccncc3)ccc2c1 (stereo not given) has a parasite growth, % of DMSO control of 6.21%. For COc1ccc(-c2nc(N3CCOCC3)c3sc(CN(C)c4ncc(C(=O)NO)cn4)cc3n2)cn1, the parasite growth, % of DMSO control was 5.2%. N#CC(=C(N)Sc1ccccc1N)C(C#N)=C(N)Sc1ccccc1N showed a parasite growth, % of DMSO control of 4.41%. CC[C@H]1OC(=O)[C@H](C)C(=O)[C@H](C)[C@@H](O[C@H]2O[C@H](C)C[C@H](N(C)C)[C@@H]2O)[C@](C)(OC)C[C@@H](C)C(=O)[C@H](C)[C@H]2N(CCCCn3cnc(-c4cccnc4)c3)C(=O)O[C@]12C gave a parasite growth, % of DMSO control of 5.78%. In the case of O=C1NC(=O)C(=Cc2ccc(-c3ccc(F)cc3)o2)S1, the parasite growth, % of DMSO control is reported as 75.2%. Work on Cc1ccc(C(C)(O)c2nc3ccccc3s2)c(C)c1 (stereo not given) yielded a parasite growth, % of DMSO control of 61.8%. For NC(=O)c1cccc(-c2cc(Nc3ccc(OC(F)(F)F)cc3)ncn2)c1, the parasite growth, % of DMSO control was 12.3%. Work on C=C1C(=O)OC(CCCCCCCC)C1C(=O)O (stereo not given) yielded a parasite growth, % of DMSO control of 50.6%. With COc1ccc(-c2coc3cc(O)ccc3c2=O)cc1 the parasite growth, % of DMSO control was 65.1%. Compound N[C@H](CSC(c1ccccc1)(c1ccccc1)c1ccccc1)C(=O)O has a parasite growth, % of DMSO control of 10.7%. Compound CCn1c(C(=O)N(C2CC2)C2CC2)cc2c3c(ncn3C)c(Nc3cc(C)n(C)n3)nc21 has a parasite growth, % of DMSO control of 9.81%. Compound COc1cc(N2CCC(N3CCN(C)CC3)CC2)ccc1Nc1ncnc(Nc2ccccc2S(=O)(=O)C(C)C)n1 has a parasite growth, % of DMSO control of 8.76%. In the case of O=c1cc(CN2CCOCC2)occ1OCCCCCSc1ccnc2cc(C(F)(F)F)ccc12, the parasite growth, % of DMSO control is reported as 36.7%. CCN(CC)CCOc1ccc(C(=C(Cl)c2ccccc2)c2ccccc2)cc1 gave a parasite growth, % of DMSO control of 5.06%.
